In PubChem BioAssay (NCI) one finds growth inhibition data, which are given here for 38 molecules.

This is part of a sample that, as a whole, favours compounds with a hit. Of some 79,000 tested, about 15% had one in any assay. Unmarked numbers belong to inactive results. Calls of active or inactive are those of the source. Rule as the data show it: active = growth inhibition above about 70%; inactive = the rest.

Test [1] can be described thus: NCI Yeast Anticancer Drug Screen. Data for the rad50 strain (AID 155).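 Also: 0% = growth of vehicle-only cultures of the same strain.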 As to conditions: S. cerevisiae rad50 strain growth inhibition; at 50.0 µM; hits give high values. In a few lines:
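Compounds were tested on a yeast strain with an engineered DNA damage repair alteration; the reported value is growth inhibition normalised to vehicle treatment.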

Test [2] is described as follows: NCI Yeast Anticancer Drug Screen. Data for the mec2-1 strain (AID 157). Particulars: S. cerevisiae mec2-1 strain, at 50.0 µM, hits give high values. In a few lines: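 Each compound was tested on mec2-1 yeast, a strain altered in DNA damage repair or cell cycle control. Growth inhibition is reported relative to vehicle.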
A short description of test [3]: NCI Yeast Anticancer Drug Screen. Data for the sgs1 mgt1 strain (AID 161).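 Also: 0% = growth of cultures given vehicle only.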 As to conditions: S. cerevisiae sgs1 mgt1 strain, at 50.0 µM, hits give high values. In a few lines:
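Inhibition of yeast growth, normalised to vehicle-treated controls, is reported for a strain bearing genetic alterations in DNA damage repair.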

Test [4] is described as follows: NCI Yeast Anticancer Drug Screen. Data for the cln2 rad14 strain (AID 165).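 Also: 0% = growth equal to vehicle treated cultures.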 As to conditions: S. cerevisiae cln2 rad14 strain, at 50.0 µM, hits give high values. In a few lines:
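Test compounds were added to cln2 rad14 yeast cultures; inhibition of growth was then determined by comparison with vehicle treatment.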

A short description of test [5]: NCI Yeast Anticancer Drug Screen. Data for the bub3 strain (AID 167). Particulars: S. cerevisiae bub3 mutant strain, at 50.0 µM, hits give high values. In a few lines:
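Growth of a checkpoint-deficient yeast mutant is measured after compound exposure. Values represent inhibition relative to vehicle.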

The nature of test [6]: NCI Yeast Anticancer Drug Screen. Data for the mlh1 rad18 strain (AID 175). As to conditions: S. cerevisiae mlh1 rad18 strain growth inhibition; at 50.0 µM; hits give high values. In a few lines: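 Inhibition values reflect reduced growth of mutant yeast versus vehicle-treated controls following compound exposure; the mutations affect DNA damage repair.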

Take `Nc1nc(CCl)nc(N2CCOCC2)n1`: the growth inhibition was 6.3% in test [1]; 1.65% in test [2]; 7.7% in test [3]; 20.4% in test [4]; 19.4% in test [5]; -20.2% in test [6].

`CC1=C(C(=O)O)CCCO1`: the growth inhibition in test [1] is -7.6%; in test [2] it was 7.75%; in test [3], 10.2%; in test [4], -3%; in test [5] it was -3.75%; in test [6], 25.7%.

On to `COC1=CC(=O)N(C(=O)C2CSC(C(CO)NC(=O)c3csc(/C=N/O)n3)=N2)C1` (stereo not drawn), for which the growth inhibition in test [1] was 1.85%; in test [2] it was -11.3%; in test [3], 8.9%; in test [4] it was -4.15%; in test [5], -6.25%; in test [6], 19.9%.

For the molecule `CC(C)(C)OC(=O)NO`, the growth inhibition in test [1] was -0.6%; in test [2], 2.9%; in test [3], 0%; in test [4], 1.75%; in test [5] it was 5.05%; in test [6] it was 4.7%.

For the molecule `CCOC(=N)CC(=O)NC(C)c1ccccc1` (stereo not drawn), the growth inhibition in test [1] is 2.25%; in test [2] it was -3.6%; in test [3], -6%; in test [4], 14.3%; in test [5] it was 0.15%; in test [6], 1.85%.

In the case of `COc1ccc2c(c1)OCC1=C2Oc2ccccc2C1`, the growth inhibition is 98.2% (active) in test [1]; 99.3% (active) in test [2]; 99.1% (active) in test [3]; 98.6% (active) in test [4]; 97.9% (active) in test [5]; 98.8% (active) in test [6].

Regarding `CC(=O)N(C(=O)CC(=O)N1N=C(c2ccccc2)C(N=Nc2ccccc2[N+](=O)[O-])C1=O)c1ccc(Cl)cc1` (stereo not drawn), the growth inhibition in test [1] was -4.3%; in test [2] it was -21.8%; in test [3], -0.2%; in test [4] it was -37%; in test [5], -27.2%; in test [6], -19%.

For the molecule `CC(C)[O-].CC(C)[O-].O=c1cccccc1[O-].O=c1cccccc1[O-].[Ti+4]`, the growth inhibition in test [1] is -13.2%; in test [2], 0.9%; in test [3] it was 14.2%; in test [4] it was 10.8%; in test [5], -1.5%; in test [6], 22.4%.

As to `O=C(CN1CCCC1)Nc1ccc2sc3ccccc3c(=O)c2n1`, the growth inhibition in test [1] is 17.2%; in test [2], -29.7%; in test [3], -5.75%; in test [4] it was 21.6%; in test [5], 11%; in test [6], 3.55%.

`CCOC(=O)c1cc(-c2ccc(OC)c(OC)c2)c[nH]1`: the growth inhibition in test [1] was 14.6%; in test [2] it was -2.3%; in test [3], 40.2%; in test [4] it was 12.6%; in test [5], 23.1%; in test [6] it was 28%.

Consider `COc1ccc([N+](=O)[O-])cc1NC(=S)NC(=O)c1cccc(Br)c1`, for which the growth inhibition in test [1] was -8.6%; in test [2], 4.2%; in test [3], -0.1%; in test [4], -63.6%; in test [5] it was 3.7%; in test [6] it was 1.55%.

For `O=C(O)CCC1CC1C(=O)c1ccccc1` (stereo not drawn), the growth inhibition in test [1] is 15.2%; in test [2], 5.55%; in test [3], -3.85%; in test [4] it was -37%; in test [5], -28.6%; in test [6], 17.9%.

Regarding `Cc1cc(C(=O)O)c2c([nH]1)c(C)cc1nc3ccccc3c12`, the growth inhibition was 12.6% in test [1]; 5.65% in test [2]; -10% in test [3]; 12.1% in test [4]; 4.95% in test [5]; -19.2% in test [6].

In the case of `OCCCNCc1ccncc1`, the growth inhibition in test [1] was 22.8%; in test [2], -15.8%; in test [3], -14.6%; in test [4], 33.5%; in test [5], -16.2%; in test [6] it was -3.55%.

With `CC(=O)OCC12CCC(C)=CC1O[C@H]1[C@@H](OC(C)=O)[C@H](OC(C)=O)[C@]2(C)[C@@]12CO2` (stereo partly drawn), the growth inhibition was 24.6% in test [1]; -17.4% in test [2]; -19.6% in test [3]; 42.4% in test [4]; -14.6% in test [5]; 30.9% in test [6].

Regarding `CC(=O)OC12c3ccccc3-c3ccccc3C1C1C(=O)N(C)C(=O)C12Cl` (stereo not drawn), the growth inhibition was -13.4% in test [1]; -22.2% in test [2]; -12.2% in test [3]; 10.4% in test [4]; 36.5% in test [5]; 13.2% in test [6].

Take `O=C(O)C1COCOC1c1ccccc1` (stereo not drawn): the growth inhibition in test [1] was -1.6%; in test [2], -10.3%; in test [3] it was 3%; in test [4] it was -14.9%; in test [5] it was -4.05%; in test [6] it was 6.9%.

In the case of `O=C(/C=C/c1ccc(Cl)cc1)c1cc(Cl)ccc1O`, the growth inhibition in test [1] is -14.4%; in test [2] it was -25.3%; in test [3], -13.8%; in test [4] it was -27.8%; in test [5], 16.2%; in test [6], -10.2%.

As to `O=C(O)C1(C(=O)O)Cc2ccccc2C1`, the growth inhibition is -15.6% in test [1]; -12.6% in test [2]; -9.15% in test [3]; -9.35% in test [4]; 9.85% in test [5]; 14.8% in test [6].

For `CC1=NN(C(=O)c2ccncc2)C(=O)C1N=Nc1ccc([N+](=O)[O-])cc1Cl` (stereo not drawn), the growth inhibition is 47.1% in test [1]; 9.95% in test [2]; 21.3% in test [3]; -26.1% in test [4]; -2.1% in test [5]; 14.1% in test [6].

Consider `CCCCCSCCC(=O)O`, for which the growth inhibition in test [1] is 12.4%; in test [2] it was 11.7%; in test [3] it was 11.2%; in test [4] it was 4.25%; in test [5] it was -1.2%; in test [6], -6.35%.

As for `O=C(/C=C/c1ccco1)c1ccc(O)c(C(=O)O)c1`, the growth inhibition was -7.8% in test [1]; -1.25% in test [2]; -1% in test [3]; -39.5% in test [4]; -26.6% in test [5]; -2.9% in test [6].

With `CC(=O)Oc1ccc2c(c1)C(=O)CCCCCC(=O)O2`, the growth inhibition in test [1] was 19.2%; in test [2], 4.2%; in test [3] it was 6.85%; in test [4], -0.25%; in test [5], -2.4%; in test [6] it was -10.8%.

On to `Brc1cccc(CCOCc2ccccc2)c1`, for which the growth inhibition in test [1] is 8.45%; in test [2] it was -11.6%; in test [3], -4.3%; in test [4] it was 2.05%; in test [5] it was 0.5%; in test [6], -3.9%.

As to `CN(C)c1nc2nccnc2c(=O)[nH]1`, the growth inhibition is 11.4% in test [1]; -1.75% in test [2]; -11.2% in test [3]; -52.5% in test [4]; 6.45% in test [5]; -14.3% in test [6].

`O=C(/C(=C/c1ccccc1)c1ccc(Cl)cc1)c1ccccc1`: the growth inhibition in test [1] was 12.6%; in test [2], 13.9%; in test [3] it was 13.7%; in test [4] it was -15.1%; in test [5] it was 5.9%; in test [6], -4%.

On to `COc1ccc(CNc2ccccc2C(=O)O)cc1OC`, for which the growth inhibition is 11.2% in test [1]; 2.8% in test [2]; -1.95% in test [3]; 31.4% in test [4]; 32.8% in test [5]; 8.65% in test [6].

Consider `O=C(C[n+]1cccc(Br)c1)c1ccc(F)cc1`, for which the growth inhibition in test [1] was 16.1%; in test [2], 19.9%; in test [3], 9.6%; in test [4], 21.4%; in test [5], 3.35%; in test [6] it was 10.2%.

As to `CC1(C)C=Cc2c(ccc(C(=O)Cc3ccccc3)c2O)O1`, the growth inhibition is 24.1% in test [1]; 17.4% in test [2]; 26.4% in test [3]; -8.1% in test [4]; 16% in test [5]; 23.1% in test [6].

Take `CC(=O)NC(CCCCNC(=O)N(C)N=O)C(=O)NCc1ccccc1` (stereo not drawn): the growth inhibition in test [1] was -41.1%; in test [2], -17.6%; in test [3], -12.2%; in test [4] it was -4.3%; in test [5], -26.8%; in test [6], -12.8%.

Regarding `CN(Cc1ccc(Cl)cc1)C(=O)NCCCCCCNC(=O)N(C)Cc1ccc(Cl)cc1`, the growth inhibition was 96.8% (active) in test [1]; 96.6% (active) in test [2]; 95.7% (active) in test [3]; 96.2% (active) in test [4]; 95.7% (active) in test [5]; 96.8% (active) in test [6].

Take `CC1=NN(c2nc(N)nc(CCl)n2)C(C)(C)C1`: the growth inhibition was -8.1% in test [1]; -0.1% in test [2]; -6.7% in test [3]; -4.75% in test [4]; 17.1% in test [5]; -77.9% in test [6].

Turning to `CCC(=O)OCCC(C)C`, the growth inhibition in test [1] was 35.4%; in test [2] it was 12.2%; in test [3], 6.85%; in test [4] it was -22.1%; in test [5], 19.9%; in test [6], 17.4%.

With `O=CCC(=O)c1ccc(Br)cc1`, the growth inhibition in test [1] was 8.95%; in test [2] it was 3.15%; in test [3], 2.3%; in test [4] it was 2.45%; in test [5], -11.7%; in test [6], 6.85%.

As to `CC(=O)/C(=C/n1ccc(=O)[nH]c1=S)C(=O)Nc1ccc(Cl)cc1`, the growth inhibition in test [1] was -32%; in test [2], -7.6%; in test [3] it was 4.7%; in test [4], 11.7%; in test [5], -20.4%; in test [6], 3.4%.

Take `Cn1cnc(=S)c2ccccc21`: the growth inhibition is -11% in test [1]; -12.8% in test [2]; -18.3% in test [3]; -6.05% in test [4]; 0.8% in test [5]; -29.1% in test [6].

As to `O[C@H]1[C@H]2c3cc4c(cc3CN3CCC(C[C@@H]1O)[C@H]23)OCO4` (stereo partly drawn), the growth inhibition in test [1] is 3.05%; in test [2] it was -6.5%; in test [3], 9.65%; in test [4], 20.3%; in test [5], 3.4%; in test [6], 9.3%.

`Cc1ccc(S(=O)(=O)N2CCCCC2)cc1`: the growth inhibition is -11.8% in test [1]; -3.35% in test [2]; 38.3% in test [3]; -26.1% in test [4]; -6.75% in test [5]; -20.5% in test [6].
